# Measurements: the supplement of paper PMC9023506
# Where a name gives a salt, the structure may show the parent alone.
# System: Danio rerio larvae (5 dpf)
# Test: activity during period 15 (no stimuli), difference vs DMSO (percentage points (treated minus DMSO)); higher = more of the behaviour than the DMSO vehicle control
# Conditions: 10 µM; exposure time: 3 h pre-incubation + 3 h imaging
# Protocol: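 5-dpf wild-type zebrafish larvae were imaged in 96-well plates. They were treated with 190 Tocris FDA-approved drugs at 10 µM (1 µl/ml DMSO) for 3 h before and 3 h during imaging at 28.5 °C, 48 larvae per drug. Automated image analysis gave % time moving and optomotor responses. Values are drug group mean minus DMSO vehicle mean (n=844), in percentage points, for 10 behaviours.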
row,SMILES,activity during period 15
1,CC(=O)O[C@H]1C(=O)[C@@]2(C)[C@H]([C@H](OC(=O)c3ccccc3)[C@]3(O)C[C@H](OC(=O)[C@H](O)[C@@H](NC(=O)c4ccccc4)c4ccccc4)C(C)=C1C3(C)C)[C@]1(OC(C)=O)CO[C@@H]1C[C@@H]2O [Taxol],-4.11
2,CNCc1ccc(-c2[nH]c3cc(F)cc4c3c2CCNC4=O)cc1 [Rucaparib camsylate],-8.43
3,CCOc1cc(CC(=O)N[C@@H](CC(C)C)c2ccccc2N2CCCCC2)ccc1C(=O)O [Repaglinide],-1.47
4,Cc1cccc(C)c1OCC(C)N (stereo not given) [Mexiletine hydrochloride],6.49
5,CC(=O)O[C@]1(C(C)=O)CC[C@H]2[C@@H]3C=C(C)C4=CC(=O)CC[C@]4(C)[C@H]3CC[C@@]21C [Megestrol Acetate],-0.283
6,CC(C)Nc1cccnc1N1CCN(C(=O)c2cc3cc(NS(C)(=O)=O)ccc3[nH]2)CC1 [Delavirdine mesylate],-4.9
7,CCc1nc(N)nc(N)c1-c1ccc(Cl)cc1 [Pyrimethamine],-4.35
8,Cc1ccsc1C(=CCCN1CCC[C@@H](C(=O)O)C1)c1sccc1C [Tiagabine hydrochloride],10.4
9,CC(C)COCC(CN(Cc1ccccc1)c1ccccc1)N1CCCC1 (stereo not given) [Bepridil hydrochloride],13.7
10,CCCCCCCCc1ccc(CCC(N)(CO)CO)cc1,-23.3
11,CN(C)CCc1c[nH]c2ccc(Cn3cncn3)cc12 [Rizatriptan benzoate],-3.72
12,COc1ccccc1OCC(O)CN1CCN(CC(=O)Nc2c(C)cccc2C)CC1 (stereo not given) [Ranolazine dihydrochloride],3.22
13,CC(C)N(CCCCOCC(=O)NS(C)(=O)=O)c1cnc(-c2ccccc2)c(-c2ccccc2)n1 [Selexipag],6.35
14,C[C@@H]1C[C@H]2[C@@H]3CCC4=CC(=O)C=C[C@]4(C)[C@@]3(F)[C@@H](O)C[C@]2(C)[C@@]1(O)C(=O)CO [Dexamethasone],2.91
15,CCc1ccc(CCOc2ccc(CC3SC(=O)NC3=O)cc2)nc1 (stereo not given) [Pioglitazone hydrochloride],-0.879
16,Nc1cc(N2CCCCC2)nc(N)[n+]1[O-] [Minoxidil],6.89
17,COc1ccc(C[C@@H](C)NC[C@H](O)c2ccc(O)c(NC=O)c2)cc1 [Arformoterol tartrate],46.5
18,CNC(=O)c1ccccc1Sc1ccc2c(/C=C/c3ccccn3)n[nH]c2c1 [Axitinib],3.22
19,CCN(CC)CCNC(=O)c1c(C)[nH]c(/C=C2\C(=O)Nc3ccc(F)cc32)c1C [Sunitinib malate],-14.6
20,CC(C)(C(=O)c1cccnc1)c1cccnc1 [Metyrapone],-7.26

row,SMILES,activity during period 15
1,N#Cc1ccc2[nH]cc(CCCCN3CCN(c4ccc5oc(C(N)=O)cc5c4)CC3)c2c1 [Vilazodone hydrochloride],-28.4
2,CS(=O)(=O)CCNCc1ccc(-c2ccc3ncnc(Nc4ccc(OCc5cccc(F)c5)c(Cl)c4)c3c2)o1 [Lapatinib],-13.3
3,OCc1cc(C(O)CNCCCCCCOCCCCc2ccccc2)ccc1O (stereo not given) [Salmeterol xinafoate],23.9
4,C#C[C@]1(O)CC[C@H]2[C@@H]3CCC4=CC(=O)CC[C@@H]4[C@H]3CC[C@@]21CC [Levonorgestrel],-6.07
5,CCOC(=O)[C@H](CCc1ccccc1)N[C@@H](C)C(=O)N1[C@H](C(=O)O)C[C@@H]2CCC[C@@H]21 [Ramipril],-2.34
6,CCCCC1=NC2(CCCC2)C(=O)N1Cc1ccc(-c2ccccc2-c2nnn[nH]2)cc1 [Irbesartan],5.68
7,N#Cc1ccc(C(c2ccc(C#N)cc2)n2cncn2)cc1 [Letrozole],0.514
8,CN(C)C(=N)NC(=N)N [Metformin hydrochloride],-4.35
9,CC(C)OC(=O)C(C)(C)Oc1ccc(C(=O)c2ccc(Cl)cc2)cc1 [Fenofibrate],6.23
10,OCCN1C[C@H](O)[C@@H](O)[C@H](O)[C@H]1CO [Miglitol],-4.45
11,COc1ccc([C@@H]2Sc3ccccc3N(CCN(C)C)C(=O)[C@@H]2OC(C)=O)cc1 [Diltiazem hydrochloride],-3.65
12,CCCC1O[C@@H]2C[C@H]3[C@@H]4CCC5=CC(=O)C=C[C@]5(C)[C@H]4[C@@H](O)C[C@]3(C)[C@]2(C(=O)CO)O1 (stereo not given in full) [Budesonide],5.26
13,CC[C@H](C)C(=O)O[C@H]1C[C@@H](C)C=C2C=C[C@H](C)[C@H](CC[C@@H]3C[C@@H](O)CC(=O)O3)[C@H]21 [Lovastatin],-4.33
14,CCOC(=O)c1ncn2c1CN(C)C(=O)c1cc(F)ccc1-2 [Flumazenil],11.9
15,CCCc1nc(C(C)(C)O)c(C(=O)O)n1Cc1ccc(-c2ccccc2-c2nnn[nH]2)cc1 [Olmesartan],4.45
16,CCCc1nn(C)c2c(=O)[nH]c(-c3cc(S(=O)(=O)N4CCN(C)CC4)ccc3OCC)nc12 [Sildenafil citrate],-20.2
17,Nc1nc2c(ncn2COCCO)c(=O)[nH]1 [Acyclovir],-4.38
18,Nc1ccn([C@@H]2O[C@H](CO)[C@@H](O)C2(F)F)c(=O)n1 [Gemcitabine hydrochloride],-1.53
19,COc1cccc2c1C(=O)c1c(O)c3c(c(O)c1C2=O)C[C@@](O)(C(=O)CO)C[C@@H]3O[C@H]1C[C@H](N)[C@H](O)[C@H](C)O1 [Doxorubicin hydrochloride],-10.6
20,CN1CCC[C@@H]1Cc1c[nH]c2ccc(CCS(=O)(=O)c3ccccc3)cc12 [Eletriptan hydrobromide],-0.424
